The OligoGym collection
Further: reference of the scale not given here.

What follows are sequences tested against DOCK1 (assay: pooled miR-30 sensor sort-seq; sequence = guide strand). Conditions: shRNA.
In the case of TTTCGTAACGTGTAACCTCGGT, the sensor-assay potency score (higher = more potent) was 0.0583. TAACACTTTGTACTGTTCGTCT was tested, and the sensor-assay potency score (higher = more potent) was -0.198. Work on TACATCATCACTACACAGCTTC yielded a sensor-assay potency score (higher = more potent) of 0.384. For TATTATATCTGTTACATCCATC, the sensor-assay potency score (higher = more potent) was -0.566. With TCATCGTACACAGACACCGTGA the sensor-assay potency score (higher = more potent) was -0.406. In the case of TTACAATCTGCTCTGACACTGG, the sensor-assay potency score (higher = more potent) was 0.172. TTGGAGACACACCTCAACCAAC was tested, and the sensor-assay potency score (higher = more potent) was -1.22. With TTCTTTGTTCTCGTCGTGCATG the sensor-assay potency score (higher = more potent) was -1.13. TTTCACATCGTTGACGATCGTT was tested, and the sensor-assay potency score (higher = more potent) was -0.0463. TTGTCTGTTAATATCTATGTTC gave a sensor-assay potency score (higher = more potent) of -0.583. TAACAGTCTCAAACCAGCGTGG gave a sensor-assay potency score (higher = more potent) of -0.364. With TTTCGTTCTCATACTGCTCGGC the sensor-assay potency score (higher = more potent) was 0.184. Work on TTAGACTTTTTTCGTAACGTGT yielded a sensor-assay potency score (higher = more potent) of -0.535. Work on TTATACATCATCACTACACAGC yielded a sensor-assay potency score (higher = more potent) of -0.419. For TTAGAGTCCTGTGATGACCTGT, the sensor-assay potency score (higher = more potent) was 0.59. Work on TTCGACTTCATGATCCAGCTTG yielded a sensor-assay potency score (higher = more potent) of 0.58.
